# Calls of active or inactive are those of the source. The calls were made as follows: active = hit-call score of the fitted dose curve at least 0.9, where 1 is the maximum; inactive = score below 0.9.
# Biological target: human Dopamine Receptor D2L, DRD2 (gene 1813) (UniProt P14416)
# Assay: ERF_FR_GPCR_hDRD2: Eurofins (ERF) G Protein-Coupled Receptor (GPCR) Radioligand Binding LeadHunter Assay for human Dopamine Receptor D2L Antagonism
# Method: ERF_FR_GPCR_hDRD2 is a biochemical, single-readout assay that uses extracted gene-proteins in a cell-free assay. Measurements were taken 1 hour after chemical dosing in a 96-well plate. See D2L Human Dopamine GPCR Binding (Antagonist Radioligand) Assay, Cerep.ERF_FR_GPCR_hDRD2 is an assay component calculated from the ERF_FR_GPCR_hDRD2 assay. It is designed to measure radioligand binding using a type of binding reporter as detected by scintillation counting with radiometry technology.Data from the assay component ERF_FR_GPCR_hDRD2 was analyzed at the assay endpoint, ERF_FR_GPCR_hDRD2, in the positive analysis fitting direction relative to DMSO as the negative control and baseline of activity. Using a type of binding reporter, loss-of-signal activity can be used to understand changes in binding as they relate to gene DRD2. To generalize the intended target to other relatable targets, this assay endpoint is annotated to the gpcr intended target family, where the subfamily is dopamine.
# Human cells are incubated for 60 minutes at room temprature with [3H]methyl-spiperone ligand (0.3 nM) and Butaclamol as control inhibitor.Test Sample Requirements: Minimum for 1) Screen: 60 ul of 10 mM stock -OR- 1 mg (pre-weighed) for 10 uM final testing. 2) Dose Response: 90 ul of 10 mM stock -OR- 1 mg (pre-weighed) for a top concentration at 10 uM.
# human Dopamine Receptor D2L, DRD2 (gene 1813), sequence (P14416 whole entry, looked up): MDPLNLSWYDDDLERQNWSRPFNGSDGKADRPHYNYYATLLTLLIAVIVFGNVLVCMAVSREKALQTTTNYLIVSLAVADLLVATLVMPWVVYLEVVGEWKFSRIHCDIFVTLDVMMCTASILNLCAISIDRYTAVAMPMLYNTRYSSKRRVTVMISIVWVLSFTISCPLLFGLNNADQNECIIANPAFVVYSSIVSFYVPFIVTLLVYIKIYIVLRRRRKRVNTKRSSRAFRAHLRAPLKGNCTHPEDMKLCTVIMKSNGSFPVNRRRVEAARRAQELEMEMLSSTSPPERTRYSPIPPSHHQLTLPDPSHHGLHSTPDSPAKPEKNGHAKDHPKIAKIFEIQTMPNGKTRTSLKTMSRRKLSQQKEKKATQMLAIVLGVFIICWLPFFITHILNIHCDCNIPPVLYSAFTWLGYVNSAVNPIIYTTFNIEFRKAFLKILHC
row,SMILES,AC50
1,O=C(/C=C/c1ccc(O)cc1)CC(=O)/C=C/c1ccc(O)cc1,1550 nM (active)
